Composite z-score and z-score data for 17 molecules are collected here from PubChem BioAssay.

SMILES strings stand for the structures.

The subject of assay [1] is Human papillomavirus type 1a protein E7 (residues 44-93). In words: HPV1a E7 fragment binders on microarrays, primary screen, biochemical, small-molecule microarray, residues 44-93, 635 nm fluorescence (AID 1108).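 Note: E7 fragment applied at 1 µg/mL in TBST for 1 h at 4 C; score combines spot fluorescence with its signal to noise ratio.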 The settings on record: small-molecule microarray binding, fluorescence 635 nm; higher = more signal.
The nature of assay [2]: modulators of HCV replicon luciferase signal, primary screen, HCV replication inhibitor project, Huh7 cells, luciferase reporter (AID 1109).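 Note: huh7 hepatoma cells harbouring a luciferase neomycin HCV replicon reporter; luciferase luminescence as measure of HCV replicon replication; test concentration not given here.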 Conditions: 48 h, higher = more signal.
Assay [3] concerns the target Left-right determination factor 2 (Homo sapiens) (UniProt O00292). In words: LEFTY2 binders on small-molecule microarrays, primary screen, biochemical, small-molecule microarray, 635 nm fluorescence scan (AID 1110). The settings on record: LEFTY2 binding, higher = more signal.
Assay [4] has as its target Calmodulin-1 (Homo sapiens) (UniProt P0DP23). In words: CALM1 binders on microarrays, EGTA buffer, profiling panel, biochemical, small-molecule microarray, Cy5-labelled CALM1 (AID 1111).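 Note: labelled calmodulin applied in Tris saline Tween buffer holding calcium plus EGTA and DTT.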 The settings on record: Cy5-CALM1 binding fluorescence, higher = more signal.
For assay [5] the target is unchanged. In words: calcium-bound CALM1 binders on microarrays, profiling panel, artefact control for SMM control-protein annotation, biochemical, small-molecule microarray, Cy5-labelled CALM1, plus calcium (AID 1112).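 Note: score merges spot fluorescence with signal to noise from triplicate slides.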 The settings on record: Cy5-CALM1 binding fluorescence, higher = more signal.
Assay [6] can be described thus: small-molecule microarray binders of probe aWnt5a, primary screen, biochemical, biotinylated probe, 635/667 nm fluorescence (AID 1113).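 Note: score merges 667 nm fluorescence intensity with signal-to-noise per printed feature.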 Conditions: higher = more signal.
A short description of assay [7]: small-molecule microarray binders of probe aShh, primary screen, biochemical, biotinylated probe, 635/667 nm fluorescence (AID 1114).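 Note: probe is biotin-labelled aShh protein from a stem cell growth factor screen; measures binding of labelled protein to compounds printed on the slide; score merges feature fluorescence at 667 nm with signal-to-noise.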 Conditions: higher = more signal.
Assay [8] is described as follows: small-molecule microarray binders of probe aNog, primary screen, biochemical, biotinylated probe, 635/667 nm fluorescence (AID 1115).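 Note: probe is biotinylated aNog protein used at 0.15 µg/mL for 1 h at 4 C; z-score combines 667 nm fluorescence of each spot with its signal to noise.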 The settings on record: higher = more signal.
Assay [9] concerns the target Torsin-1A-interacting protein 1 (Homo sapiens) (UniProt Q5JTV8). Description: LAP1 binders from COS7 cell lysate, primary screen, small-molecule microarray, 635/667 nm fluorescence (AID 1116). The settings on record: COS7-hLAP1 lysate binding, 635 nm fluorescence, higher = more signal.
In assay [10] the target is Alpha-bungarotoxin (Bungarus multicinctus) (UniProt P60615). In words: alpha-bungarotoxin binders on microarray, profiling panel, artefact control for SMM control protein annotation, biochemical, small-molecule microarray, Alexa647 label, 635/667 nm fluorescence (AID 1117). Conditions: alpha-BTX-A647 binding fluorescence, higher = more signal.
Sequence of Alpha-bungarotoxin (Bungarus multicinctus) (P60615 whole entry, looked up): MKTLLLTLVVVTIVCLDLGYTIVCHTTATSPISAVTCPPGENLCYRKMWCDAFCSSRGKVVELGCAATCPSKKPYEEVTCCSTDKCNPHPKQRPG

Sequence of Torsin-1A-interacting protein 1 (Homo sapiens) (Q5JTV8 whole entry, looked up): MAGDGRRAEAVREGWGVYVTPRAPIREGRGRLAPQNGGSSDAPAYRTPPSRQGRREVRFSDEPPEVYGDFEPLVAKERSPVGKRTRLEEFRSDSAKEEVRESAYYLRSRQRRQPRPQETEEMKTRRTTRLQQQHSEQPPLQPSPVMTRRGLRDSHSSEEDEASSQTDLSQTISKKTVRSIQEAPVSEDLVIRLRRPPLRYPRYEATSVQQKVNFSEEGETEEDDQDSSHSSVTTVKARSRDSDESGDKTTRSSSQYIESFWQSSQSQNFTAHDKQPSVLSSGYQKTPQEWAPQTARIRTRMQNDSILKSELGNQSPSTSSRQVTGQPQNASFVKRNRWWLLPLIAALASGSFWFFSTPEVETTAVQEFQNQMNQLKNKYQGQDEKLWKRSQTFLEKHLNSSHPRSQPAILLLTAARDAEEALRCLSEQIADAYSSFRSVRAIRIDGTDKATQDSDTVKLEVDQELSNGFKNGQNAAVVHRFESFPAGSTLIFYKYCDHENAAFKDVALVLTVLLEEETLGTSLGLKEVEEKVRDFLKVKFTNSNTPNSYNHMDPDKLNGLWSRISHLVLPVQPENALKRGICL
Sequence of Left-right determination factor 2 (Homo sapiens) (O00292 whole entry, looked up): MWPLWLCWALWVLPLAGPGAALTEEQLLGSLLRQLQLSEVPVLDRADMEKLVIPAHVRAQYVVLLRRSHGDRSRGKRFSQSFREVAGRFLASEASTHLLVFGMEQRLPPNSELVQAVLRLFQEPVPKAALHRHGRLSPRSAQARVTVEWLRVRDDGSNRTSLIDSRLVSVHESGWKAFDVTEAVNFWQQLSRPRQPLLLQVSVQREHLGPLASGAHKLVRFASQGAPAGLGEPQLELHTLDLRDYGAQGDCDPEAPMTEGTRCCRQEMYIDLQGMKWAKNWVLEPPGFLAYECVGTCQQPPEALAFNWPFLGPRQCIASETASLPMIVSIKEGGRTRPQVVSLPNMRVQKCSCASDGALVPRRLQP

On to `C=C(C(=O)CC[C@H](OC(=O)c1ccccc1-c1ccccc1C(=O)O)c1ccc(CO)o1)C(C)C`, for which the composite z-score in assay [1] was 1.24; in assay [3], 0.408; in assay [4] it was 0.506; in assay [5] it was -0.698; in [6], 0.0214; in assay [7], -0.276. In addition, the composite z-score amounted to 0.265 in assay [8], 0.875 in assay [9] and 0.905 in [10]. The molecule further had a z-score in assay [2] of -1.3.
`C[N+](C)(C)CCCCNC(=O)[C@@H]1C[C@@H]2C(=O)N3CCC[C@H]3C(=O)N2[C@@H]1c1cccc(OCCO)c1`: the composite z-score in assay [1] was -0.745; in assay [3] it was 1.14; in [4], -0.794; in [5] it was 0.658; in assay [6], -0.162; in assay [7], -0.0626. Also, the composite z-score in assay [8] was -0.0645; in assay [9] it was 1.62; in [10], 1.16. For the same molecule, the z-score in assay [2] was found to be 0.0741.
For the molecule `CO[C@H]1COC(=O)[C@@H](C)COC(=O)[C@H](Cc2ccccc2)NC(=O)CC=C[C@H]1C`, the composite z-score was 0.334 in assay [1]; 0.726 in assay [3]; -1.69 in assay [4]; -1.8 in assay [5]; -0.135 in assay [6]; -0.143 in assay [7]. For the same molecule, the composite z-score in [8] is -0.454; in assay [9] it was -0.115; in assay [10], 0.0209. Also, the z-score in assay [2] is -0.082.
As for `Cc1ccc(N2C(=O)c3ccccc3[C@](C)(C(=O)NCC(C)C)[C@@H]2c2ccc(CO)cc2)nc1`, the composite z-score in [1] was -1.1; in assay [3], -0.337; in [4], -0.584; in assay [5], -1.07; in [6] it was -0.0405; in assay [7], -0.0257. Moreover, the composite z-score was -0.172 in [8], -0.367 in assay [9] and -0.809 in assay [10]. Besides, the z-score in [2] was 0.324.
With `Cc1cc(C)c(C(O)C2C=CC3C(=O)N(C)C(=O)C3N2N2CCCCC2)c(C)c1` (stereo not given), the composite z-score in [1] came out at 1.37; in [3], 0.314; in assay [4], 1.75; in [5], 0.22; in assay [6] it was 0.0437; in [7], 0.308. Besides, the composite z-score in assay [8] was 1.45; in [9], 0.959; in assay [10], 2.36. This molecule also came in with a z-score in assay [2] of 0.186.
Take `C=CCNC(=O)[C@H]1[C@@H]2C(=O)O[C@@H](c3ccccc3)[C@@H](c3ccccc3)N2[C@@H](c2ccc(O)cc2)[C@]12C(=O)Nc1ccc(C#CCNC(N)=O)cc12`: the composite z-score in assay [1] is 0.0632; in [3] it was -0.84; in assay [4] it was -0.439; in [5], -0.0701; in [6], -0.161; in assay [7], -0.467. Further, the composite z-score was 0.0863 in assay [8], 0.239 in assay [9] and 0.543 in assay [10]. In addition, the z-score in [2] was 0.567.
For `O=C1C2C=CC(C(O)C(c3ccccc3)c3ccccc3)N(Nc3ccc([N+](=O)[O-])cc3)C2C(=O)N1c1ccccc1` (stereo not given), the composite z-score in assay [1] was 1.46; in assay [3], 0.737; in assay [4], 0.858; in assay [5] it was 0.808; in assay [6] it was 0.122; in [7] it was -0.0211. Also, the composite z-score in assay [8] came to 0.676; in assay [9], 0.935; in assay [10] it was 1.42. In addition, the z-score in [2] is -0.871.
In the case of `CC(C)[Si]1(C(C)C)O[C@@H](c2ccccc2)c2cc(C3CC3)nc(-c3ccc(Oc4ccccc4)cc3)c21`, the composite z-score in assay [1] was -0.266; in assay [3] it was -0.436; in assay [4], -0.395; in assay [5], 0.89; in assay [6] it was -0.0758; in [7] it was -0.214. Moreover, the composite z-score in assay [8] was -0.158; in [9], 0.0613; in [10], -0.789. This molecule also displayed a z-score in assay [2] of -0.176.
With `C=CCN1C(=O)[C@@]2(O[C@@H](CCn3cc([C@H](O)c4ccccc4)nn3)[C@H]([Si](C)(C)c3ccc(OC)cc3)[C@H]2C)c2cc(N3CCOC3=O)ccc21`, the composite z-score was -0.0922 in assay [1]; -0.125 in [3]; 0.0419 in assay [4]; 0.462 in assay [5]; -0.0754 in assay [6]; -0.2 in [7]. Also, the composite z-score in assay [8] is -0.0428; in [9] it was 0.559; in assay [10], -0.577. In addition, the z-score in assay [2] was -3.71.
As to `C[C@@H]1C=CCC(=O)OC[C@H]2O[C@@H](C=C[C@@H]2O)[C@H](C)C=CCC(=O)OC[C@H]2O[C@H]1C=C[C@@H]2O`, the composite z-score in assay [1] was 0.14; in assay [3] it was 1.53; in assay [4], -0.365; in [5] it was -2.23; in assay [6], 0.275; in assay [7], 0.186. Besides, the composite z-score in assay [8] was 0.854; in assay [9], 0.196; in [10], -0.22. Also, the z-score in [2] was -0.541.
Regarding `COc1ccc(C(=O)Nc2ccc(CN3C(=O)[C@]4(O[C@H](CCn5cc(CCO)nn5)[C@@H]([Si](C)(C)c5ccc(OC)cc5)[C@@H]4C)c4ccccc43)cc2)cc1`, the composite z-score in assay [1] is 1.05; in assay [3], 0.465; in [4], 0.62; in assay [5], -0.0683; in assay [6] it was 0.0857; in [7], 0.199. Besides, the composite z-score was -0.363 in assay [8], 0.793 in assay [9] and 1.31 in [10]. This molecule came in with a z-score in assay [2] of -5.06.
Regarding `CO[C@H]1COC(=O)[C@H](CCSC)NC(=O)CC=C[C@@H](C)COC(=O)[C@@H](OCc2ccccc2)C=C[C@@H]1C`, the composite z-score in assay [1] was -0.457; in assay [3], 1.23; in [4], -0.86; in [5] it was -1.6; in [6] it was -0.182; in [7], -0.1. Besides, the composite z-score in [8] is -0.541; in assay [9] it was -0.0258; in assay [10] it was -0.414. In assay [2], this molecule showed a z-score of -0.704.
Take `C=CC[C@]1(C(=O)O)N=C(c2ccc(OCCCO)cc2)O[C@H]1c1ccccc1`: the composite z-score in [1] is -0.726; in assay [3], -0.764; in assay [4], 1.21; in assay [5] it was 0.994; in assay [6], -0.124; in assay [7], 0.216. The composite z-score in assay [8] amounted to 0.448; in [9] it was 0.498; in assay [10], 0.378. Further, in assay [2], the z-score was -0.138.
For `CCOC(=O)[C@H]1C/C=C/C[C@H](C(=O)OCC)C(=O)O[C@H]2[C@@H](OC)O[C@H](CO)[C@@H](OC(=O)Nc3ccc(Br)cc3)[C@@H]2OC1=O`, the composite z-score in [1] was 0.205; in assay [3], 0.561; in assay [4], 1.64; in assay [5], 0.155; in assay [6] it was -0.0704; in [7] it was 0.0515. Besides, the composite z-score in [8] stood at 1.5; in [9], 0.396; in [10], 0.465. The same molecule showed a z-score in assay [2] of -3.56.
Regarding `CN1CCC(CCCO)=CC1C1CC1` (stereo not given), the composite z-score in assay [1] is -0.416; in assay [3], 0.637; in assay [4], -1.21; in [5], -1.36; in assay [6], -0.172; in assay [7], -0.138. For the same molecule, the results for the composite z-score in [8], in assay [9] and in assay [10] were -0.473, -0.434 and -0.234, respectively. For the same molecule, the z-score in assay [2] was determined as 0.306.
On to `CC(C)(C)OC(=O)CC[C@@]1(C(=O)NCc2ccccc2)N=C(c2ccc(OCCCO)cc2)O[C@@H]1c1ccccc1`, for which the composite z-score in [1] stood at 1.33; in [3], 0.144; in [4], 2.4; in assay [5], 1.26; in assay [6] it was 0.0077; in assay [7], 0.14. Besides, the composite z-score in assay [8] amounted to 0.92; in [9], 2.67; in assay [10], 2.97. This molecule also displayed a z-score in assay [2] of -3.13.
Regarding `C=C(COC)C(=O)CC[C@H](OC(=O)c1ccccc1-c1ccccc1C(=O)O)c1cccc(OCCO)c1`, the composite z-score was 1.4 in assay [1]; 0.757 in [3]; 3.03 in assay [4]; 0.733 in assay [5]; 0.0519 in [6]; -0.17 in assay [7]. Also, the values for the composite z-score in assay [8], in assay [9] and in assay [10] were 0.0519, 3.73 and -0.151, respectively. Also, in assay [2], the z-score is -3.1.
